The text below walks through data of PubChem BioAssay (NCATS).

Each structure is given as a SMILES string. Results filed as inconclusive are left out. Activity calls are given as the source filed them. Calls follow the shape of the dose curve; as a rule, active = well fitted curve in the direction sought with a large enough effect; inconclusive = small, poorly fitted or top-dose-only effect, or another doubt; inactive = no such curve, though single readings can be large; an effect the other way counts as inactive or inconclusive.

A short description of test [1]: qHTS of pediatric cancer cell lines to identify multiple opportunities for drug repurposing: Primary screen for NB1643 cells (AID 1347099). Also: nearly all actives have a fitted effect of over 50% in size. Also: potency is read from the fitted curve at half-maximal effect. A digest of the protocol:
(§1)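 Plated cells (500-1,000 per well, growth media) were allowed to settle for 5 hours, treated with compound dilutions for 48 hours, then lysed with CellTiter-Glo for 15 min at room temperature before luminescence reading.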
On the technique in general: In qHTS, concentration-response curves come from the screen itself.

Test [2] can be described thus: qHTS of pediatric cancer cell lines to identify multiple opportunities for drug repurposing: Primary screen for LAN-5 cells (AID 1347100). Also: potency is read from the fitted curve at half-maximal effect. The essentials:
(§2)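 Viability after 48 h compound treatment at 37C, 500-1,000 cells/well, read as ATP luminescence with CellTiter-Glo. Primary screens used 11-point (MIPE, 0.78 nM-46 µM) or 8-point (NPC, 0.59 nM-46 µM) final concentrations; follow-up screens used 11-point dilutions.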

Test [3] is described as follows: qHTS of pediatric cancer cell lines to identify multiple opportunities for drug repurposing: Primary screen for Rh18 cells (AID 1347102). Also: nearly all actives have a fitted effect of over 65% in size. Also: potency is read from the fitted curve at half-maximal effect. A digest of the protocol: as §2
A short description of test [4]: qHTS of pediatric cancer cell lines to identify multiple opportunities for drug repurposing: Primary screen for MG 63 (6-TG R) cells (AID 1347105). Also: nearly all actives have a fitted effect of over 50% in size. Also: potency is read from the fitted curve at half-maximal effect. The essentials:
as §1

The nature of test [5]: qHTS of pediatric cancer cell lines to identify multiple opportunities for drug repurposing: Primary screen for control Hh wild type fibroblast cells (AID 1347106).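 Also: series mostly up to about 46 µM; a drop in luminescence marks cytotoxicity and a rise apparent proliferation; nearly all actives have a fitted effect of over 55% in size.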 A digest of the protocol: as §2
Test [6] in a line: qHTS of pediatric cancer cell lines to identify multiple opportunities for drug repurposing: Primary screen for BT-12 cells (AID 1347101). Also: nearly all actives have a fitted effect of over 25% in size. Also: potency is read from the fitted curve at half-maximal effect. The essentials:
(§3)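 Cells (500-1,000/well) rested 5 h, then received compounds for 48 h; metabolically active cells were measured by CellTiter-Glo luminescence. Final concentrations spanned up to 46 µM (MIPE, 11-point) or 0.59 nM-46 µM (NPC, 8-point) in primary screens, 11-point in follow-ups.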

A short description of test [7]: qHTS of pediatric cancer cell lines to identify multiple opportunities for drug repurposing: Primary screen for OHS-50 cells (AID 1347103). Also: nearly all actives have a fitted effect of over 40% in size. Also: potency is read from the fitted curve at half-maximal effect. A digest of the protocol:
as §3

A short description of test [8]: qHTS of pediatric cancer cell lines to identify multiple opportunities for drug repurposing: Primary screen for RD cells (AID 1347104). Also: nearly all actives have a fitted effect of over 55% in size. Also: potency is read from the fitted curve at half-maximal effect. The essentials:
as §1

For the compound `NC1(C(=O)N[C@@H](CCO)c2ccc(Cl)cc2)CCN(c2ncnc3[nH]ccc23)CC1`, the Potency was 1.87 µM (active) in test [1], 18.7 µM (active) in test [2], 2.35 µM (active) in test [3] and 7.43 µM (active) in test [4]. Also, the Potency result in test [5] is “inactive”.
For `Cc1cnc(Nc2cccc(CN3CCOCC3)c2)nc1Nc1cccc(S(=O)(=O)NC(C)(C)C)c1`, the Potency in test [1] is 8.33 µM (active); in test [2], 1.48 µM (active); in test [6] it was 13.7 µM (active); in test [7] it was 3.43 µM (active); in test [8], 13.2 µM (active); in test [4] it was 7.43 µM (active).
For `Cc1c(-c2cccc3c(CCCOc4cccc5ccccc45)c(C(=O)O)n(Cc4cccnc4)c23)c(COc2ccc(N3CCN([S+](=O)([O-])N(C)C)CC3)cc2)nn1C`, the Potency is 23.5 µM (active) in test [1], 20.9 µM (active) in test [2], 33.2 µM (active) in test [8] and 23.5 µM (active) in test [4]. Besides, the Potency entry in test [5] is “inactive”.
With `CC(=O)N1CCN(c2ccc(OCc3nn(C)c(C)c3-c3cccc4c(CCCOc5cc(C)c(Cl)c(C)c5)c(C(=O)O)n(Cc5cccnc5)c34)cc2)CC1`, the Potency in test [1] was 18.7 µM (active); in test [2], 20.9 µM (active); in test [4], 29.6 µM (active). In addition, in test [5], the Potency result was “inactive”.
As for `CN1[C@H]2CC[C@H]1CC(OC(=O)c1c[nH]c3ccccc13)C2` (some centres not stated), in test [1], the Potency is 23.5 µM (active). Also, the Potency entry in test [2], in test [6], in test [8] and in test [4] was “inactive” each time.
Regarding `CN[C@@H]1CN(c2ccc3c(=O)c(C(=O)O)cn(-c4nccs4)c3n2)C[C@@H]1OC`, the Potency is 1.62 µM (active) in test [1]; 1.02 µM (active) in test [2]; 9.43 µM (active) in test [6]; 16.8 µM (active) in test [7]; 14.4 µM (active) in test [8].
For `CN1c2ccccc2C(=O)N2CCc3c([nH]c4ccccc34)C21` (configuration not stated), the Potency in test [1] was 13.2 µM (active). For the same compound, the Potency result in test [2], in test [6], in test [7], in test [4] and in test [5] was “inactive” in each case.
In the case of `Cc1cc(CS(=O)(=O)c2ccccc2)cc(OCc2ccc(CN3CCC[C@H]3CO)cc2)c1`, the Potency in test [1] is 14.8 µM (active); in test [8] it was 5.9 µM (active). Besides, the Potency entry in test [2] and in test [5] was “inactive” in each case.
`CC(C)CN(C[C@H](O)[C@H](Cc1ccccc1)NC(=O)O[C@H]1CCOC1)S(=O)(=O)c1ccc(N)cc1`: the Potency entry in test [1], in test [2] and in test [3] was “inactive” in each case.
As for `O=[N+]([O-])c1ccc(Nc2ccccc2-c2ccccc2)c2nonc12`, the Potency in test [1] is 23.5 µM (active). The Potency entry in test [3] and in test [5] was “inactive” throughout.
As to `COc1cc(Cl)cn2c(-c3cccc(NC4CNC4)n3)cnc12`, the Potency in test [1] was 10.5 µM (active); in test [2] it was 16.6 µM (active); in test [7], 12.2 µM (active). Besides, the Potency result in test [3], in test [8] and in test [5] was “inactive” each time.
For `O=C1NC(=O)C(c2cnc3ccccn23)=C1c1cn2c3c(cccc13)CN(C(=O)N1CCOCC1)CC2`, the Potency in test [1] was 20.9 µM (active); in test [2], 2.96 µM (active); in test [4], 0.469 µM (active). The Potency result in test [5] is “inactive”.
As to `O=C1C(c2c(O)[nH]c3ccccc23)=Nc2ccccc21`, the Potency result in test [1], in test [2], in test [3] and in test [7] was “inactive” in each case.
Turning to `CCOc1ccccc1N=Nc1c(C)[nH]n(-c2nc(-c3ccccc3)cs2)c1=O`, the Potency in test [1] was 1.18 µM (active). Besides, the Potency entry in test [6] and in test [3] was “inactive” each time.
Take `Nc1nc(Cl)nc2c1ncn2[C@@H]1O[C@H](CO)[C@@H](O)[C@H]1F`: the Potency was 3.72 µM (active) in test [1], 0.0372 µM (active) in test [2] and 1.18 µM (active) in test [4]. In addition, the Potency entry in test [3] and in test [5] was “inactive” each time.
As to `O=C(Nc1cccc2c(=O)cc(-c3nn[nH]n3)oc12)c1ccc(OCCCCc2ccccc2)cc1`, the Potency entry in test [1], in test [4] and in test [5] was “inactive” in each case. Also, the values for the Potency in test [7] and in test [8] were 24.3 µM (active) and 37.2 µM (active), respectively.
As to `CC(=O)OCC(=O)[C@@]1(O)CC[C@H]2[C@@H]3CCC4=CC(=O)C=C[C@]4(C)[C@@H]3[C@@H](O)C[C@@]21C`, the Potency result in test [1], in test [2], in test [3], in test [8], in test [4] and in test [5] was “inactive” throughout.
For the compound `CCCCCCCCCCCCCC(=O)N[C@H](CO)[C@H](O)c1ccc([N+](=O)[O-])cc1`, the Potency in test [6] was 24.3 µM (active). Further, the Potency result in test [3], in test [7] and in test [5] was “inactive” throughout.
`CCC[C@@H](NC(=O)[C@@H]1[C@H]2CCC[C@@H]2CN1C(=O)[C@@H](NC(=O)[C@@H](NC(=O)c1cnccn1)C1CCCCC1)C(C)(C)C)C(=O)C(=O)NC1CC1`: the Potency result in test [1] and in test [4] was “inactive” each time.
For `CCC(=O)N1CCN(c2ccc(-n3c(=O)ccc4cnc5ccc(-c6cnc7ccccc7c6)cc5c43)cc2C(F)(F)F)CC1`, in test [2], the Potency entry was “inactive”. The Potency in test [7] is 0.0432 µM (active).
In the case of `C[C@]12CC[C@@H]3c4ccc(O)cc4CC[C@H]3[C@H]1[C@@H](O)[C@@H](O)[C@H]2O`, the Potency result in test [3] was “inactive”.
Take `C#C[C@]1(O)CC[C@H]2[C@H]3CCc4cc(OC)ccc4[C@H]3CC[C@@]21C`: the Potency result in test [2], in test [6] and in test [5] was “inactive” throughout.
With `C[C@@H](O[C@H]1OCCN(Cc2n[nH]c(=O)[nH]2)[C@@H]1c1ccc(F)cc1)c1cc(C(F)(F)F)cc(C(F)(F)F)c1`, the values for the Potency in test [1], in test [7] and in test [4] were 23.5 µM (active), 30.6 µM (active) and 23.5 µM (active), respectively.
For `COC1CCC(C(=O)c2ccc3nc4c(cc3c2)CCCO4)CC1` (configuration not stated), the Potency in test [6] is 1.93 µM (active); in test [7], 12.2 µM (active); in test [8], 26.4 µM (active). Further, the Potency result in test [3] was “inactive”.
As to `COc1cc2ncn(-c3cc(OCc4ccccc4S(C)(=O)=O)c(C#N)s3)c2cc1OC`, the Potency result in test [2], in test [6], in test [3] and in test [4] was “inactive” throughout.
